The record followed here is paper PMC5540273 (PLoS ONE, 2017).

Molecules are shown by their SMILES.
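Note: KINOMEscan kinase panel screen.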

In the experiment the test system is T1, FAK.
T1 construct: gene PTK2
The settings on record: concentration: 1 μM, replicates: in singlicate; n = 1.
Take `CCS(=O)(=O)c1ccc(OC)c(Nc2nccc(-c3c(-c4cccc(NC(=O)c5c(F)cccc5F)c4)nn4ncccc34)n2)c1` [GSK326180]: the “%Inh” value is 0%. `COc1cc(Nc2nccc(-c3c(-c4cccc(NC(=O)c5c(F)cccc5F)c4)nn4ncccc34)n2)cc(OC)c1OC` [GSK327238]: the “%Inh” value is 38%. As for `COc1ccc(-c2coc3ccc(-c4nnc(SCc5ccc(OC)c(C(F)(F)F)c5)o4)cc23)cc1`, the “%Inh” value is 10%. Consider `Oc1cc(Nc2ccnc3cc(I)ccc23)ccc1F` [GW552771], for which the “%Inh” value is 0%. The figure for `O=c1[nH]cc(-c2ccc(N3CCOCC3)cc2)c2sc(-c3cn[nH]c3)cc12` [GSK2276055] is 0%; for `FC(F)(F)c1ccc(/C=C/c2cncnc2Nc2ccc3[nH]c(Cc4ccccc4)nc3c2)cc1` [GW709199] it is 21%; for `Nc1ncnc2c1nc(-c1ccccc1)n2-c1ccccc1` [SKF-97293] it is 14%. As for `Cn1cc(-c2ccc3c(c2)CCN3C(=O)Cc2cccc(Cl)c2)c2c(N)ncnc21` [GSK2606590], the figure is 0%; as for `Cc1ccc(C(=O)Nc2ccc(Nc3ccnc4cc(-c5nccs5)ccc34)cc2O)cc1.Cl` [GW494702], 0%.

Turning to `COc1cc(Nc2ncc3c(C)nc(-c4cc5ccccc5[nH]4)n3n2)cc(OC)c1OC` [GW869516], the “%Inh” value turned out to be 6%.

On to `COc1ccc(CNC(=O)NC2CCN(c3ccnc(Nc4ccc(F)cc4)n3)CC2)cc1` [GSK1379788], for which the “%Inh” value is 0%. The figure for `CCn1c(-c2nonc2N)nc2c(C#CC(C)(C)O)nc(OC[C@H](N)c3ccccc3)cc21` [GSK943949] is 0%. With `Cl.c1ccc(-c2ccc3c(Nc4ccc5[nH]ncc5c4)ccnc3c2)nc1` [GW440137], the “%Inh” value worked out at 0%. `COc1cccc(-c2ccc3c(NC(=O)C4CC4)n[nH]c3n2)c1` [SB-710903]: the “%Inh” value was found to be 0%. With `COc1cccc(C(=O)Nc2cccc(Oc3ccc4nc(NC(=O)C5CC5)cn4n3)c2)c1`, the “%Inh” value turned out to be 1%. The figure for `CNC(=O)c1ccccc1Nc1nc(Nc2ccc(N3CCOCC3)cc2)ncc1Cl.Cl` [GSK1576028] is 100%. As for `O=C(Nc1cccc(Oc2ccc3nc(NC(=O)C4CC4)cn3n2)c1)c1ccccc1C(F)(F)F`, the figure is 9%; as for `Cc1ccc(S(=O)(=O)Nc2ccc(Nc3nccc(Nc4cccc5[nH]ncc45)n3)cc2)cc1` [GSK581271], 0%; as for `Cc1cccc(NC(=O)Nc2ccc(Oc3ncnc4ccn(C)c34)cc2)c1`, 5%. In the case of `CC(=O)Nc1nc2cnc(Nc3cc(NC(=O)c4cccc(C5(C#N)CC5)c4Cl)ccc3C)nc2s1`, the “%Inh” value came to 0%. As to `COc1cccc(C2=C(Nc3ccc(Cl)c(C(=O)O)c3)C(=O)NC2=O)c1` [SB-390769], the “%Inh” value was 0%.

Consider `CN(C)S(=O)(=O)c1cc(-c2ccc3nccc(-c4cccc(S(N)(=O)=O)c4)c3c2)cnc1N` [GSK1669921], for which the “%Inh” value was 0%.

On to `O=C(Nc1ccccc1F)NC1CCN(c2ccnc(Nc3ccc(F)cc3)n2)CC1` [GSK1379800], for which the “%Inh” value was 0%. With `O=C(Nc1n[nH]c2cc(-c3ccoc3)ccc12)C1CC1` [SB-738481], the “%Inh” value was found to be 7%.

With `CSc1cccc2c(-c3ccncn3)c(-c3ccc(F)cc3)nn12` [GW514786], the “%Inh” value was determined as 0%.

As for `CN(c1ccc(NC(=O)Nc2cc(C(F)(F)F)ccc2F)cc1)c1ccnc(Nc2ccc(S(N)(=O)=O)cc2)n1` [GW809893], the “%Inh” value was determined as 98.8%.

As to `O=C(Nc1cccc(-c2nn3ncccc3c2-c2ccnc(Nc3ccccc3)n2)c1)c1c(F)cccc1F` [GSK198271], the “%Inh” value was found to be 0%. Turning to `c1ccc(-c2n[nH]cc2Nc2ccnc3ccccc23)nc1` [GW694077], the “%Inh” value turned out to be 0%. As to `Cl.Cl.NCC(C(=O)Nc1cc(Br)c(-c2ccnc3[nH]ccc23)s1)c1ccccc1` (stereo not shown) [GSK1269851], the “%Inh” value amounted to 0%. The figure for `O=C(Nc1cccc(-c2nn3ccccc3c2-c2ccnc(Nc3cccc(C(F)(F)F)c3)n2)c1)c1c(F)cccc1F` [GSK292658] is 0%; for `Cc1ccc(C)c(NC(=O)NC2CCN(c3ccnc(Nc4ccc(F)cc4)n3)C2)c1` (stereo not shown) [GSK1379720] it is 0%; for `COCCOCCOc1cc2ncc3c4ccc(C#N)cc4[nH]c3c2cc1OC` it is 16%. On to `CN1CCN(Cc2cccc(-c3ccc4c(Nc5ccc(Oc6ccccc6)cc5)ccnc4c3)c2)CC1` [GW578342], for which the “%Inh” value stood at 0%. As to `Cl.Cl.NCC(NCc1ccc(-c2ccnc3[nH]ccc23)s1)c1ccccc1` (stereo not shown) [GSK1321565], the “%Inh” value is 19%. As for `Cn1cc(-c2ccc3c(c2)CCN3C(=O)Cc2cccc(F)c2)c2c(N)ncnc21` [GSK2603358], the “%Inh” value is listed as 0%. The figure for `Clc1ccc(-c2nn3ncccc3c2-c2ccnc(Nc3ccc4c(c3)OCCO4)n2)cc1` [GW829116] is 0%.

On to `Nc1ncc(-c2cccnc2)c2scc(-c3ccc4c(c3)CCN4C(=O)Cc3ccccc3)c12` [GSK683281], for which the “%Inh” value was 0%.
